Data on ten compounds can be found in PubChem BioAssay (EPA / NIEHS).

Inconclusive results are not listed. Where a structure was tested more than once in an assay, its records may differ in their call. The source made the active and inactive calls. How the source made its calls: active means hit-call score of the fitted dose curve at least 0.9, where 1 is the maximum; inconclusive means response in the unintended direction; inactive means score below 0.9.

Assay [1] addresses Estrogen receptor (Homo sapiens) (UniProt P03372). The experiment in a line: OT_ER_ERaERa_0480: Odyssey Thera (OT) 8-hour HEK293T Protein-Complementation Assay for Estrogen Receptor-alpha/-alpha Homodimer (AID 2283351).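 Further: rise in fluorescence from reassembled reporter fragments on ERα LBD homodimer in nucleus or whole cell.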 The gist of the method:
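Measures ERα LBD (aa 310-547) homodimer complementation in stably transfected HEK293T at 8 h post-dose, with fluorescence intensity quantified on a laser scanning cytometer relative to DMSO controls.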

In assay [2] the target is Androgen Receptor/SRC-1 Co-activator, AR (gene 367) (UniProt P10275). The assay can be described thus: OT_AR_ARSRC1_0960: Odyssey Thera (OT) 16-hour HEK293T Protein-Complementation Assay for Androgen Receptor/SRC-1 Co-activator (AID 2283353).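 Further: actives raise the signal above DMSO so potency reflects increased AR and SRC-1 complex.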 An outline of the steps:
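Sixteen-hour cell assay: Venus halves fused to AR and SRC-1 in HEK293T report binding. Images at 488/635 nm give an N/C ratio in the 488 nm channel over ≥400 cells, analysed as signal increase over DMSO.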

Assay [3] shares this target. The experiment in a line: OT_AR_ARSRC1_0480: Odyssey Thera (OT) 8-hour HEK293T Protein-Complementation Assay for Androgen Receptor/SRC-1 Co-activator (AID 2283354).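 Further: hits raise the complementation signal above DMSO so AC50 marks enhancers.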 The gist of the method: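 Reconstituted split-Venus YFP signal from AR–SRC-1 interaction, read by imaging 8 h post-dose in stable HEK293T lines. The 488 nm nucleus-to-cytoplasm ratio (≥400 cells/image) was fitted upward against DMSO.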

Assay [4] deals with Estrogen receptor (Homo sapiens) + Estrogen receptor beta (Homo sapiens) (UniProt P03372+Q92731). The experiment in a line: OT_ER_ERaERb_1440: Odyssey Thera (OT) 24-hour HEK293T Protein-Complementation Assay for Estrogen Receptor-alpha/-beta Homodimer (AID 2283356).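 Further: heteromer of ER alpha and ER beta binding domains; hits raise reporter fluorescence and both agonists and antagonists give an increase.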 The gist of the method: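 Fragment complementation between ER alpha (310-547) and ER beta (263-489) ligand-binding domains in HEK293T cells; signal read 24 h post-dosing by laser scanning cytometer. Gain of fluorescence relative to DMSO fitted.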

For assay [5], the target named is Estrogen receptor beta (Homo sapiens) (UniProt Q92731). The experiment in a line: OT_ER_ERbERb_0480: Odyssey Thera (OT) 8-hour HEK293T Protein-Complementation Assay for Estrogen Receptor-beta/-beta Homodimer (AID 2283357).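 Further: active means signal gain over DMSO baseline.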 The gist of the method: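 ER-beta LBD homodimer PCA stably expressed in HEK293T; 8 h compound exposure, then formaldehyde fixation and Draq5 staining. Gain in nuclear/cytoplasmic fluorescence intensity versus DMSO vehicle, read on laser scanning cytometer.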

Assay [6] has as its target rat Mineralocorticoid Receptor (MR), Nr3c2 (gene 25672) (UniProt P22199). The experiment in a line: NVS_NR_rMR: NovaScreen (NVS) Nuclear Receptor Binding Assay for rat Mineralocorticoid Receptor (MR) (AID 2283355). The gist of the method: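 Primary HTS ran in duplicate at a single 25 uM concentration, with concentration-series follow-up for actives. Receptor source: adrenalectomized rat brain supernatant, cell-free. Radioligand displacement read by scintillation at 24 h, relative to DMSO baseline.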

The target of assay [7] is Retinoic acid receptor alpha (Homo sapiens) (UniProt P10276). The experiment in a line: NVS_NR_hRAR_Antagonist: NovaScreen (NVS) Nuclear Receptor Binding Assay for human Retinoic Acid Alpha Receptor Antagonism (RAR) (AID 2283358). The gist of the method:
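RARalpha antagonism was read by TR-FRET as loss of binding signal versus DMSO, 2 h after chemical addition, in a biochemical format. Single-concentration duplicates (25 uM) were run first, and actives were retested in concentration series.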

Assay [8] concerns the target human Thyroid Receptor Alpha (TRa), THRA (gene 7067) (UniProt P10827). The assay can be described thus: NVS_NR_hTRa_Antagonist: NovaScreen (NVS) Nuclear Receptor Binding Assay for human Thyroid Receptor Alpha Antagonism (TRa) (AID 2283362).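 Further: activity is loss of signal relative to DMSO baseline.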 An outline of the steps: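 Actives from a duplicate 25 uM single-point screen were retested in concentration series. The cell-free antagonist-format binding assay was read by AlphaLISA chemiluminescence at 1 h, scored as signal loss relative to DMSO.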

Assay [9] concerns the target human Peroxisome Proliferator-activated Receptor alpha (PPARa), PPARA (gene 5465) (UniProt Q07869). The assay can be described thus: NVS_NR_hPPARa: NovaScreen (NVS) Nuclear Receptor Binding Assay for human Peroxisome Proliferator-activated Receptor alpha (PPARa) (AID 2283359).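 Further: activity means loss of TR-FRET signal versus DMSO baseline.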 An outline of the steps:
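Loss of TR-FRET binding signal relative to DMSO was measured 1 h after chemical addition to extracted receptor protein. Chemicals were first tested in duplicate at 25 uM, and actives were followed up in concentration series.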

Sequence of human Thyroid Receptor Alpha (TRa), THRA (gene 7067) (P10827 whole entry, looked up): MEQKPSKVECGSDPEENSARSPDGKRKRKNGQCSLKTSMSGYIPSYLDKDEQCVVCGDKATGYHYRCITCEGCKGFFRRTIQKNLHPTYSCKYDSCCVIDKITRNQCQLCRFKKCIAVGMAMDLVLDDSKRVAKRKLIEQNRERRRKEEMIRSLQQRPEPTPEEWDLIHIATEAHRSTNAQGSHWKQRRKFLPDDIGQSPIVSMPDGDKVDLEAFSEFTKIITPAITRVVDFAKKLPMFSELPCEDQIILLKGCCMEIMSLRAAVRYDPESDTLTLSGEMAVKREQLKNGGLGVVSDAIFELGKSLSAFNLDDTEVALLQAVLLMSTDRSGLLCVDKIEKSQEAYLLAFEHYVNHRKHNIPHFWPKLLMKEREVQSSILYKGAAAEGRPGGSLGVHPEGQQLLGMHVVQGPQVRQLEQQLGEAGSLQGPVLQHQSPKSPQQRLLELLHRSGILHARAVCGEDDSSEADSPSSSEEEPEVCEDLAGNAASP
Sequence of human Peroxisome Proliferator-activated Receptor alpha (PPARa), PPARA (gene 5465) (Q07869 whole entry, looked up): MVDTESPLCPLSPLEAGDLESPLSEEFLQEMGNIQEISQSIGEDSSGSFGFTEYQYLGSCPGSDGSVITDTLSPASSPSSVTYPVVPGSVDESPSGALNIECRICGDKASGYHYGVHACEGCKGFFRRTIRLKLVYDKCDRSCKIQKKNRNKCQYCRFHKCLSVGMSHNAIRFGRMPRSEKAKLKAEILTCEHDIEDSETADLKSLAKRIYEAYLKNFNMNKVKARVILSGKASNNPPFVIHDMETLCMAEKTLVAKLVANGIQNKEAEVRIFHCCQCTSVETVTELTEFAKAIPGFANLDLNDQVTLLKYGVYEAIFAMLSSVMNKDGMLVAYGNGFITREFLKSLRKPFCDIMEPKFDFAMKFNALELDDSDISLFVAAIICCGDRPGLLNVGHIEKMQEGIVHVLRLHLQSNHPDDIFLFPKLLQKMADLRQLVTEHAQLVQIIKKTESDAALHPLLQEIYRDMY
Sequence of Androgen Receptor/SRC-1 Co-activator, AR (gene 367) (P10275 whole entry, looked up, the tested form may be a part): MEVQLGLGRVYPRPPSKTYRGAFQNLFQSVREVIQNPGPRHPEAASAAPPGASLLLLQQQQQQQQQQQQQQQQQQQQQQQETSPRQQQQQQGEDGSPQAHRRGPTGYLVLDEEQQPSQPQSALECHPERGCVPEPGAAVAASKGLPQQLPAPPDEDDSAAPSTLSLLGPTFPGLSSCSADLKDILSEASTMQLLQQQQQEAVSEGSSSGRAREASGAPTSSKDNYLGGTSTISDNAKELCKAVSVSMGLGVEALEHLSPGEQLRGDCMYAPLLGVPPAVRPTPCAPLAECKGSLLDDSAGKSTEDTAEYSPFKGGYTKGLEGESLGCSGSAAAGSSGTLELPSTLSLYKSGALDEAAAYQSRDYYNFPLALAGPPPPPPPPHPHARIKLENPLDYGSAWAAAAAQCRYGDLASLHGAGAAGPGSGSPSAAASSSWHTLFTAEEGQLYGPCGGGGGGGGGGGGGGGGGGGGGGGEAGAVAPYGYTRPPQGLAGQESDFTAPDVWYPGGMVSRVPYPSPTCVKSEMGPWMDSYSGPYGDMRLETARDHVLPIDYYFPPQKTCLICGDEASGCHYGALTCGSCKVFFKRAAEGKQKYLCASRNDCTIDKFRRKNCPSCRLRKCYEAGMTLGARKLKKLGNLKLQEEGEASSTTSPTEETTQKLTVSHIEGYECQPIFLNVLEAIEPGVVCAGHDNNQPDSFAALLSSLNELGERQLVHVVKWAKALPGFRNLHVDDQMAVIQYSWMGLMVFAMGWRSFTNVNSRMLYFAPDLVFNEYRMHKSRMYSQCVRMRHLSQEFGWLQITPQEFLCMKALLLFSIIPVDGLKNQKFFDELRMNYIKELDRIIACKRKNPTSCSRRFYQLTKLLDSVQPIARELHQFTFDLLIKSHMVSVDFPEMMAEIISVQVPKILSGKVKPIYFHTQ
Sequence of Estrogen receptor (Homo sapiens) (P03372 whole entry, looked up, the tested form may be a part): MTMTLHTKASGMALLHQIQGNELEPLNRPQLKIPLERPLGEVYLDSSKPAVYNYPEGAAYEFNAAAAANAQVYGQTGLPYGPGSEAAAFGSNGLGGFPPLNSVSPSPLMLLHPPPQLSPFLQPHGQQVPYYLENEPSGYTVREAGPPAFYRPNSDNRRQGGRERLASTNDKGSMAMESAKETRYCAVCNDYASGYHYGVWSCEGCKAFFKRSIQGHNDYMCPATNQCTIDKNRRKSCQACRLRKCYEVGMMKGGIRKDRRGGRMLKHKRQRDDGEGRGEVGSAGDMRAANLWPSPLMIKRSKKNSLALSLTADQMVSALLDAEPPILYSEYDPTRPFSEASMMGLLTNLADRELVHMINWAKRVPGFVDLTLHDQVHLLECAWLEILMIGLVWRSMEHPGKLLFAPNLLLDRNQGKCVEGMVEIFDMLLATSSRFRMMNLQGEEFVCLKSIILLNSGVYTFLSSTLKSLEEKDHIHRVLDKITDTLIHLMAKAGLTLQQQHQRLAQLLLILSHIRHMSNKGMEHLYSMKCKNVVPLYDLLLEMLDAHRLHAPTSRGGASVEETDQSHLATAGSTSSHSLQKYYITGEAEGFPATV
Sequence of Estrogen receptor (Homo sapiens) + Estrogen receptor beta (Homo sapiens) (P03372 whole entry, looked up, the tested form may be a part): as above
Sequence of Estrogen receptor (Homo sapiens) + Estrogen receptor beta (Homo sapiens) (Q92731 whole entry, looked up, the tested form may be a part): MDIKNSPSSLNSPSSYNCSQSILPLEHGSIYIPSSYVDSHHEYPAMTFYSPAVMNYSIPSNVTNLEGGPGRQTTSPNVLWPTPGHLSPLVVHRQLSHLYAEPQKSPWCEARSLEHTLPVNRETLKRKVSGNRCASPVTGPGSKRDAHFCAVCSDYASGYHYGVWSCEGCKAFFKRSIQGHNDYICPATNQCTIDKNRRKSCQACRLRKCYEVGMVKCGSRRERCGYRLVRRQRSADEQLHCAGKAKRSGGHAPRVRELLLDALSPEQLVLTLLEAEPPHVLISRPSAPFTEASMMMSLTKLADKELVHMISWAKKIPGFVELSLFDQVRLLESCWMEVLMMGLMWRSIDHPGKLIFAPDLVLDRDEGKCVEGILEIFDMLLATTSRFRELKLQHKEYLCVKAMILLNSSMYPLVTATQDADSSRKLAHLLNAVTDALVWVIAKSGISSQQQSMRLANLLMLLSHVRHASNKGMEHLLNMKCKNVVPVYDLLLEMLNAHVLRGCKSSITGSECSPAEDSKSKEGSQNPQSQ
Sequence of Estrogen receptor beta (Homo sapiens) (Q92731 whole entry, looked up, the tested form may be a part): as above
Sequence of Retinoic acid receptor alpha (Homo sapiens) (P10276 whole entry, looked up): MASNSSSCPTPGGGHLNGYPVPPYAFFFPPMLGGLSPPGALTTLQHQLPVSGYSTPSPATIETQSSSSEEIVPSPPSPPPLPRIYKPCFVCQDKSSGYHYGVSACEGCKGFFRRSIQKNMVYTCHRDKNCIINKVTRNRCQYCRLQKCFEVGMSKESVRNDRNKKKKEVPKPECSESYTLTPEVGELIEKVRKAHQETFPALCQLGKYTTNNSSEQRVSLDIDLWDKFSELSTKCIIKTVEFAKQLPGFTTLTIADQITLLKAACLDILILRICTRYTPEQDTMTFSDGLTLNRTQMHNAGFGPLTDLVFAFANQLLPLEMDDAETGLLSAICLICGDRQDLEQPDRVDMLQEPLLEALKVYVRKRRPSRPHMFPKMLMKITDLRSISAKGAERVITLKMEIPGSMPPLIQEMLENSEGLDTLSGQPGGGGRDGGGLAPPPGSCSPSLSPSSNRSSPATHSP
Sequence of rat Mineralocorticoid Receptor (MR), Nr3c2 (gene 25672) (P22199 whole entry, looked up): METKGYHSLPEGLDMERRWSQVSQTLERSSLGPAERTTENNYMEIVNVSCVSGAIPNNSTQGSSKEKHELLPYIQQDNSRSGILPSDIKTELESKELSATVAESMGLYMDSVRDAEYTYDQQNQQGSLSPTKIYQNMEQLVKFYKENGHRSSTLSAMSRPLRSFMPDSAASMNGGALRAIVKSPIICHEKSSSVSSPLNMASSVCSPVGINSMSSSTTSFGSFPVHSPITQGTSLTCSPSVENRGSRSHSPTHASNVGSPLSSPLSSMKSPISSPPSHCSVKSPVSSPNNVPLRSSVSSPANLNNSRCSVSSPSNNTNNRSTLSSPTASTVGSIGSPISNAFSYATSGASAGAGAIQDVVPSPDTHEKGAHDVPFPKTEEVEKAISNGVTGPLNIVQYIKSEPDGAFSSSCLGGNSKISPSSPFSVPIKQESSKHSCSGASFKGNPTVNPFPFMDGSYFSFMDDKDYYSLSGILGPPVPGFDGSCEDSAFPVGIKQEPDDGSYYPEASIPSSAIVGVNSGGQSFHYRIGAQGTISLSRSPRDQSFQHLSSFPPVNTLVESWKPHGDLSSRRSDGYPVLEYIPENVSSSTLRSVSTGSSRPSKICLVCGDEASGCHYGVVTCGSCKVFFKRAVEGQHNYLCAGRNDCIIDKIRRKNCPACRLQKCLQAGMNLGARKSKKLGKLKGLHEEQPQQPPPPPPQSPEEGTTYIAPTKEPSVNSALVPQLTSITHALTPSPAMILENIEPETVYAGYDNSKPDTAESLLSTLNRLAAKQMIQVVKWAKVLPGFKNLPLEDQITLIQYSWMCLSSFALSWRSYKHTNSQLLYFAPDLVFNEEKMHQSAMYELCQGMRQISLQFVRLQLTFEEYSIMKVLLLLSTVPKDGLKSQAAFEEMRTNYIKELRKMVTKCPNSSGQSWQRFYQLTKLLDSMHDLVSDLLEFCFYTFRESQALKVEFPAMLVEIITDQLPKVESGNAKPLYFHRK

Regarding `COC(=O)CCCCC(=O)OC`, in assay [1], the compound was called inactive.

In general, AC50 refers to the concentration giving half of the maximal activity seen. In the case of `Cc1oc(-c2ccccc2)nc1CCOc1ccc(C[C@H](Nc2ccccc2C(=O)c2ccccc2)C(=O)O)cc1`, the compound was called inactive in [1], in [3], in assay [4] and in [5]. For the same compound, the concentration at half-maximal activity (AC50) in [2] was 45.4 µM (active).

Take `c1ccc2c(c1)ccc1ccccc12`: the compound was called inactive in [1], in assay [2] and in assay [3].

On to `CCCCCCCCCCCCc1ccccc1S(=O)(=O)O`, for which the compound was classed as inactive in assay [1], in assay [2], in assay [3], in [6], in [4] and in assay [5]. Further, the result in assay [8] was inactive. For the same compound, in [7], the AC50 is 19 µM (active).

Take `NC(=O)N(O)[C@@H]1C=C[C@H](Oc2cccc(Oc3ccc(F)cc3)c2)C1`: the outcome in assay [1] was inactive. Moreover, the figures for the concentration at half-maximal activity (AC50) in [4] and in assay [5] were 34.8 µM (active) and 50 µM (active), respectively.

In the case of `O=C1OC2(c3ccccc31)c1cc(Br)c(O)c(Br)c1Oc1c2cc(Br)c(O)c1Br`, the AC50 in assay [1] was 88.3 µM (active); in assay [4], 53.7 µM (active).

In the case of `OCCC(F)(F)C(F)(F)C(F)(F)C(F)(F)C(F)(F)C(F)(F)C(F)(F)C(F)(F)F`, the call in assay [1], in [2], in assay [3], in [4] and in assay [5] was inactive.

Turning to `N#C[C@@H]1CC(F)(F)CN1C(=O)CNC1CC2CCC(C1)N2c1ncccn1` (stereo not given in full), the compound was classed as inactive in assay [1], in assay [2], in assay [3], in assay [4], in assay [5] and in assay [7].

In the case of `NC(=O)N1C(=O)C(C(=O)c2cc(Cl)cs2)c2cc(F)c(Cl)cc21` (stereo not given), the compound was classed as inactive in assay [1], in [2], in assay [3], in assay [4], in [5] and in assay [9].

Regarding `CC#C[C@]1(O)CC[C@H]2[C@@H]3CCC4=CC(=O)CCC4=C3[C@@H](c3ccc(N(C)C)cc3)C[C@@]21C`, the call in assay [1], in assay [9] and in assay [8] was inactive. Further, the concentration at half-maximal activity (AC50) is 5.21 µM (active) in [6], 41.9 µM (active) in assay [9] and 29.9 µM (active) in assay [8].
